Activity calls are given as the source filed them.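 How the source made its calls, unless noted: active means visually confirmed hit in the image check and inhibition above 20%; inconclusive means visually confirmed hit but inhibition not above 20%; inactive means no visual hit in the image check.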
Assay: inhibitors of TNFa-induced NFkB p65 translocation, primary screen, imaging, HUVEC, MLSMR starter and 10KST1 sets (AID 438;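 active means inhibition above 20% together with a positive visual image hit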;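 further: compound added about 3h40 before a 20 min TNFalpha stimulation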;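 on inhibition: signal is the nuclear over cytoplasmic p65 intensity ratio per well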)
Settings: HUVEC TNFa-induced p65 nuclear translocation; cell count: measured here: nuclei count (cytotoxicity indicator), at 2.08 µM; inhibition: at 2 µM, stronger effect = higher value, 0% TNFa-plus-vehicle, 100% no-TNFa wells

Row | SMILES | cell count | inhibition
1 | N#CC1=C(SCc2ccccc2)NC2=C(C(=O)CCC2)C1c1ccc2c(c1)OCO2 (stereo not given) | 490 | -28.9% (inactive)
2 | CC(=O)C1=C(O)C(=O)N(c2cccc(C(=O)O)c2)C1c1ccccc1F (stereo not given) | 545 | -2.4% (inactive)
3 | Cc1[nH]nc2cn[nH]c12 | 531 | -7.3% (inactive)
4 | CCCCOc1ccc(CSC(CC(=O)O)C(=O)O)cc1 (stereo not given) | 336 | -16.7% (inactive)
5 | O=S(=O)(c1ccccc1)N1CCC(N2CCCCCC2)CC1 | 360 | -15.1% (inactive)
6 | COc1cccc(C2/C(=C(\O)c3ccc4c(c3)OCCO4)C(=O)C(=O)N2CCN(C)C)c1 (stereo not given) | 509 | -0.6% (inactive)
7 | CC1(C)CC(=O)C(C=NCC(O)c2ccccc2)=C(O)C1 (stereo not given) | 461 | -12.7% (inactive)
8 | Cc1ccccc1C(=O)c1ccc2c(c1)n(C)c(=O)n2C | 547 | -22.1% (inactive)
9 | COC(=O)C(NC(C)=O)(Nc1ccc(Br)cc1)C(=O)OC | 485 | -1.7% (inactive)
10 | CCOC(=O)CSc1nc(N)c(C#N)c(-c2ccc(OC)cc2)c1C#N | 475 | 1.6% (inactive)
11 | COc1cccc(/C(O)=C2/C(=O)C(=O)N(CCCN(C)C)C2c2cccc(Cl)c2)c1 (stereo not given) | 339 | -13.6% (inactive)
12 | O=C(O)CC(NCc1ccco1)C(=O)OCC1CCCO1 (stereo not given) | 557 | -3.4% (inactive)
13 | CNc1oc(-c2ccc(Cl)cc2)nc1C#N | 444 | -4.2% (inactive)
14 | O=C(O)CCCC(=O)Nc1ccn(-c2ccccc2)n1 | 639 | 3.1% (inactive)
15 | CCOC(=O)C1=C(C)N=C2SC(C)C(=O)N2C1c1ccc(OC(C)=O)c(OC)c1 (stereo not given) | 364 | -4% (inactive)
16 | CCOc1cccc(-c2nn3c(-c4ccco4)nnc3s2)c1 | 591 | -18.9% (inactive)
17 | COc1ccc(/C(O)=C2/C(=O)C(=O)N(c3ncccn3)C2c2ccc(OC)c(OC)c2)cc1 (stereo not given) | 584 | -2.6% (inactive)
18 | COc1cccc2c(=O)c(SC(F)(F)C(F)C(F)(F)F)c(C)[nH]c12 (stereo not given) | 311 | -0.8% (inactive)
19 | COc1ccccc1N(O)C1CC(=O)N(c2ccc(F)cc2)C1=O (stereo not given) | 304 | -7.6% (inactive)
20 | CC1CN(C2CCN(S(=O)(=O)c3ccccc3)CC2)CC(C)O1 (stereo not given) | 451 | -10.8% (inactive)

Row | SMILES | cell count | inhibition
21 | CC(C)OC(=O)c1nn2c(C(F)(F)F)cc(-c3ccc(Br)o3)nc2c1Br | 519 | -4.9% (inactive)
22 | O=S(=O)(c1ccc(Cl)cc1)N1CCC(N2CCCCCC2)CC1 | 450 | -23.8% (inactive)
23 | CCCCNC(=O)N1CCOCCOCCN(C(=O)NCCCC)CCOCCOCC1 | 546 | -15.4% (inactive)
24 | C=CCc1c(C)c(C#N)c2nc3ccccc3n2c1N1CCN(C)CC1 | 528 | -23% (inactive)
25 | COc1ccc(C2=Nn3c(nnc3-c3ccccn3)SC2)cc1 | 635 | -4.7% (inactive)
26 | COC(=O)c1nn2c(C(F)(F)F)cc(-c3ccc(Br)o3)nc2c1Br | 510 | -7.1% (inactive)
27 | Cc1cc(C)nc(N(C#N)CC(=O)N(c2ccccc2)C(C)C)n1 | 584 | -10.3% (inactive)
28 | CC1(C)CC(N(Cc2ccco2)C(=O)Cc2ccccc2)CCO1 (stereo not given) | 535 | 12.5% (inactive)
29 | O=C(c1ccc(=O)oc1)N1CCOCC1 | 357 | -5.3% (inactive)
30 | CCOC(=O)C1CCCN(c2nc3ccccc3nc2C(C#N)C(=O)OCCOC)C1 (stereo not given) | 542 | -14.7% (inactive)
31 | COC(=O)CSc1nc(N)c2c3c(sc2n1)CCCC3 | 627 | -10.6% (inactive)
32 | Cc1c(C(Nc2ccccn2)c2ccccc2)c(=O)n(-c2ccccc2)n1C (stereo not given) | 522 | -5.3% (inactive)
33 | CSc1nc(N)nc(SCC(=O)OC(C)C)c1C#N | 394 | -11.8% (inactive)
34 | CCOC(=O)c1c(CNCCN(CC)CC)n(C)c2cc(Br)c(OC)cc12 | 321 | 3.8% (inactive)
35 | COc1ccc(/C(O)=C2/C(=O)C(=O)N(CCCN(C)C)C2c2ccccc2)cc1OC (stereo not given) | 346 | -14.7% (inactive)
36 | Nc1nnc(CSc2ccc(Cl)cc2)s1 | 605 | -14% (inactive)
37 | Fc1ccc2[nH]c3c(N4CCN(C5CCCCC5)CC4)ncnc3c2c1 | 501 | -4.2% (inactive)
38 | COC(=O)C(NC(C)=O)(Nc1ccccc1)C(=O)OC | 566 | -19.3% (inactive)
39 | CN(C)C/C(Cl)=C(\Cl)c1ccccc1 | 584 | -0.1% (inactive)
40 | Cc1[nH]c2ccc3c(ncn3CCC#N)c2c1C | 616 | -7.5% (inactive)

Assay: endothelial E-selectin expression blockers – imaging, HUVEC, immunofluorescence, MLSMR starter and 10KST1 sets, primary screen (AID 487);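 on inhibition: signal is fraction of cell area covered by stained E-selectin grains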;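 on nuclei count: 100% = median nuclei count of all wells on the same plate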
Settings: HUVEC TNFalpha-induced E-selectin immunofluorescence imaging, at 2 µM; inhibition: stronger effect = higher value; nuclei count: measured here: cell number, toxicity

Row | SMILES | inhibition | nuclei count [%]
41 | N#CC1=C(SCc2ccccc2)NC2=C(C(=O)CCC2)C1c1ccc2c(c1)OCO2 (stereo not given) | -54.8% (inactive) | 138
42 | CC(=O)C1=C(O)C(=O)N(c2cccc(C(=O)O)c2)C1c1ccccc1F (stereo not given) | -73.9% (inactive) | 156
43 | Cc1[nH]nc2cn[nH]c12 | -92.8% (inactive) | 130
44 | CCCCOc1ccc(CSC(CC(=O)O)C(=O)O)cc1 (stereo not given) | -75.1% (inactive) | 114
45 | O=S(=O)(c1ccccc1)N1CCC(N2CCCCCC2)CC1 | -30.4% (inactive) | 107
46 | COc1cccc(C2/C(=C(\O)c3ccc4c(c3)OCCO4)C(=O)C(=O)N2CCN(C)C)c1 (stereo not given) | -108% (inactive) | 138
47 | CC1(C)CC(=O)C(C=NCC(O)c2ccccc2)=C(O)C1 (stereo not given) | -181% (inactive) | 204
48 | Cc1ccccc1C(=O)c1ccc2c(c1)n(C)c(=O)n2C | -296% (inactive) | 200
49 | COC(=O)C(NC(C)=O)(Nc1ccc(Br)cc1)C(=O)OC | -127% (inactive) | 153
50 | CCOC(=O)CSc1nc(N)c(C#N)c(-c2ccc(OC)cc2)c1C#N | -88.5% (inactive) | 127
51 | COc1cccc(/C(O)=C2/C(=O)C(=O)N(CCCN(C)C)C2c2cccc(Cl)c2)c1 (stereo not given) | -326% (inactive) | 182
52 | O=C(O)CC(NCc1ccco1)C(=O)OCC1CCCO1 (stereo not given) | -26.1% (inactive) | 134
53 | CNc1oc(-c2ccc(Cl)cc2)nc1C#N | -114% (inactive) | 169
54 | O=C(O)CCCC(=O)Nc1ccn(-c2ccccc2)n1 | -63.9% (inactive) | 142
55 | CCOC(=O)C1=C(C)N=C2SC(C)C(=O)N2C1c1ccc(OC(C)=O)c(OC)c1 (stereo not given) | -11.8% (inactive) | 184
56 | CCOc1cccc(-c2nn3c(-c4ccco4)nnc3s2)c1 | -310% (inactive) | 153
57 | COc1ccc(/C(O)=C2/C(=O)C(=O)N(c3ncccn3)C2c2ccc(OC)c(OC)c2)cc1 (stereo not given) | -34.9% (inactive) | 176
58 | COc1cccc2c(=O)c(SC(F)(F)C(F)C(F)(F)F)c(C)[nH]c12 (stereo not given) | -14.2% (inactive) | 105
59 | COc1ccccc1N(O)C1CC(=O)N(c2ccc(F)cc2)C1=O (stereo not given) | -18.5% (inactive) | 92
60 | CC1CN(C2CCN(S(=O)(=O)c3ccccc3)CC2)CC(C)O1 (stereo not given) | -248% (inactive) | 159

Row | SMILES | inhibition | nuclei count [%]
61 | CC(C)OC(=O)c1nn2c(C(F)(F)F)cc(-c3ccc(Br)o3)nc2c1Br | 5.6% (inactive) | 127
62 | O=S(=O)(c1ccc(Cl)cc1)N1CCC(N2CCCCCC2)CC1 | -135% (inactive) | 160
63 | CCCCNC(=O)N1CCOCCOCCN(C(=O)NCCCC)CCOCCOCC1 | -120% (inactive) | 144
64 | C=CCc1c(C)c(C#N)c2nc3ccccc3n2c1N1CCN(C)CC1 | -93.7% (inactive) | 150
65 | COc1ccc(C2=Nn3c(nnc3-c3ccccn3)SC2)cc1 | -43.3% (inactive) | 169
66 | COC(=O)c1nn2c(C(F)(F)F)cc(-c3ccc(Br)o3)nc2c1Br | 1.9% (inactive) | 120
67 | Cc1cc(C)nc(N(C#N)CC(=O)N(c2ccccc2)C(C)C)n1 | 50% (inactive) | 140
68 | CC1(C)CC(N(Cc2ccco2)C(=O)Cc2ccccc2)CCO1 (stereo not given) | -104% (inactive) | 145
69 | O=C(c1ccc(=O)oc1)N1CCOCC1 | -8.3% (inactive) | 167
70 | CCOC(=O)C1CCCN(c2nc3ccccc3nc2C(C#N)C(=O)OCCOC)C1 (stereo not given) | -102% (inactive) | 160
71 | COC(=O)CSc1nc(N)c2c3c(sc2n1)CCCC3 | -9.7% (inactive) | 172
72 | Cc1c(C(Nc2ccccn2)c2ccccc2)c(=O)n(-c2ccccc2)n1C (stereo not given) | -96.1% (inactive) | 136
73 | CSc1nc(N)nc(SCC(=O)OC(C)C)c1C#N | -26.4% (inactive) | 76.9
74 | CCOC(=O)c1c(CNCCN(CC)CC)n(C)c2cc(Br)c(OC)cc12 | -25% (inactive) | 77.4
75 | COc1ccc(/C(O)=C2/C(=O)C(=O)N(CCCN(C)C)C2c2ccccc2)cc1OC (stereo not given) | -317% (inactive) | 131
76 | Nc1nnc(CSc2ccc(Cl)cc2)s1 | 33.5% (inactive) | 171
77 | Fc1ccc2[nH]c3c(N4CCN(C5CCCCC5)CC4)ncnc3c2c1 | -68.6% (inactive) | 153
78 | COC(=O)C(NC(C)=O)(Nc1ccccc1)C(=O)OC | -259% (inactive) | 191
79 | CN(C)C/C(Cl)=C(\Cl)c1ccccc1 | -20.3% (inactive) | 159
80 | Cc1[nH]c2ccc3c(ncn3CCC#N)c2c1C | -48.6% (inactive) | 166

Reference: PubChem BioAssay
